# Activity calls are given as the source filed them. Rule for the calls: active = hit-call score of the fitted dose curve at least 0.9, where 1 is the maximum; inactive = score below 0.9.
# Key:
# [1] = read-out: urokinase plasminogen activator (uPA), PLAU (gene 5328); assay: BSK_KF3CT_uPA: BioMAP Diversity Plus: KF3CT Assay for urokinase plasminogen activator (uPA) Biomarker Activity (AID 2283075); details: primary human keratinocytes with fibroblasts; actives raise or lower the signal
# In short: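 ELISA readout of uPA, analyzed for signal gain or loss relative to DMSO, from a human primary keratinocyte–foreskin fibroblast co-culture measured 24 h after chemical treatment.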
# [2] = read-out: E-selectin (Homo sapiens) (UniProt P16581); assay: BSK_LPS_Eselectin: BioMAP Diversity Plus: LPS Assay for Eselectin Biomarker Activity (AID 2283077); details: primary human HUVEC with PBMC; actives raise or lower the signal
# In short: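 Human umbilical vein endothelial cells co-cultured with peripheral blood mononuclear cells under LPS stimulation; E-selectin measured by ELISA 24 h after chemical dosing. Activity fitted bidirectionally against DMSO as negative control and baseline.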
# [3] = read-out: Interleukin-8 (IL8), CXCL8 (gene 3576); assay: BSK_LPS_IL8: BioMAP Diversity Plus: LPS Assay for Interleukin-8 (IL8) Biomarker Activity (AID 2283078); details: primary human HUVEC with PBMC; actives raise or lower the signal
# In short: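 Human umbilical vein endothelial cells co-cultured with PBMC were stimulated with LPS; IL-8 levels were measured by ELISA 24 h after chemical dosing. Activity was fitted bidirectionally against DMSO as negative control and baseline.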
# [4] = BSK_LPS_SRB: Viability Assessment in the BioMAP Diversity Plus: LPS Assay (AID 2283079); details: primary human HUVEC with PBMC;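 note: total protein by sulforhodamine B absorbance as a cytotoxicity measure; measured one day after compound addition; fitted in both directions against DMSO so loss or gain of signal counts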
# In short: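 Human umbilical vein endothelial cells co-cultured with PBMC (LPS system) were dosed for 24 h. Total protein was stained with 0.1% sulforhodamine B after 10% TCA fixation, read at 560 nm, and fitted bidirectionally against DMSO baseline.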
# [5] = read-out: Interleukin-1 alpha (IL1a), IL1A (gene 3552); assay: BSK_LPS_IL1a: BioMAP Diversity Plus: LPS Assay for Interleukin-1 alpha (IL1a) Biomarker Activity (AID 2283080); details: primary human HUVEC with PBMC; actives raise or lower the signal
# In short: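 Human umbilical vein endothelial cells co-cultured with peripheral blood mononuclear cells were LPS-stimulated and exposed to test chemicals for 24 h. IL-1 alpha was quantified by ELISA, with bidirectional curve fitting against DMSO as the negative control and baseline.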
# [6] = read-out: Monocyte Chemoattractant Protein-1 (MCP1), CCL2 (gene 6347); assay: BSK_LPS_MCP1: BioMAP Diversity Plus: LPS Assay for Monocyte Chemoattractant Protein-1 (MCP1) Biomarker Activity (AID 2283081); details: primary human HUVEC with PBMC; actives raise or lower the signal;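 for AC50: secreted MCP-1 protein quantified by ELISA in culture supernatant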
# In short: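 HUVEC plus PBMC co-culture (human primary cells, LPS system) exposed to test chemical for 24 h; MCP-1 measured by ELISA. Bidirectional curve fitting against DMSO baseline; parallel SRB total-protein staining flags overt cytotoxicity.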
# [7] = BSK_LPS_PGE2: BioMAP Diversity Plus: LPS Assay for Prostaglandin E2 (PGE2) Biomarker Activity (AID 2283082); details: primary human HUVEC with PBMC; actives raise or lower the signal
# In short: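 HUVEC plus PBMC co-culture stimulated with LPS; secreted PGE2 quantified by ELISA 24 h after chemical dosing. Activity fitted bidirectionally against DMSO as negative control and baseline; parallel SRB total-protein staining served as cytotoxicity check.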
# [8] = read-out: Macrophage colony-stimulating factor (MCSF), CSF1 (gene 1435); assay: BSK_LPS_MCSF: BioMAP Diversity Plus: LPS Assay for Macrophage colony-stimulating factor (MCSF) Biomarker Activity (AID 2283083); details: primary human HUVEC with PBMC; actives raise or lower the signal
# In short: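 Human umbilical vein endothelial cells co-cultured with peripheral blood mononuclear cells were exposed to compound for 24 h. M-CSF levels were measured by ELISA, and bidirectional curve fitting used DMSO as the negative control and baseline.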
# [9] = read-out: Tissue Factor, F3 (gene 2152); assay: BSK_LPS_TissueFactor: BioMAP Diversity Plus: LPS Assay for Tissue Factor Biomarker Activity (AID 2283084); details: primary human HUVEC with PBMC; actives raise or lower the signal
# In short: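 Human umbilical vein endothelial cells co-cultured with peripheral blood mononuclear cells were dosed and stimulated with LPS. Cell-surface CD142 was quantified by ELISA at 24 h. Activity was fitted bidirectionally against DMSO baseline.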
# [10] = read-out: Tumor necrosis factor (Homo sapiens) (UniProt P01375); assay: BSK_LPS_TNFa: BioMAP Diversity Plus: LPS Assay for Tumour Necrosis Factor alpha (TNFa) Biomarker Activity (AID 2283085); details: primary human HUVEC with PBMC; actives raise or lower the signal
# In short: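 Human umbilical vein endothelial cells co-cultured with PBMC were exposed to test chemical and TNFa measured by ELISA 24 h after dosing. Bidirectional curve fitting was done relative to DMSO as negative control and baseline.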
# [11] = read-out: Vascular cell adhesion molecule 1 (VCAM1), VCAM1 (gene 7412); assay: BSK_LPS_VCAM1: BioMAP Diversity Plus: LPS Assay for Vascular cell adhesion molecule 1 (VCAM1) Biomarker Activity (AID 2283086); details: primary human HUVEC with PBMC; actives raise or lower the signal
# In short: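 Human umbilical vein endothelial cells co-cultured with peripheral blood mononuclear cells under LPS stimulation were exposed to test chemical for 24 h. VCAM-1 levels were then measured by ELISA, with bidirectional curve fitting relative to DMSO as negative control and baseline.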
# CD38, CD38 (gene 952) = assay: BSK_SAg_CD38: BioMAP Diversity Plus: SAg Assay for CD38 Biomarker Activity (AID 2283087); details: primary human HUVEC with PBMC; actives raise or lower the signal
# In short: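 Fluorescence ELISA of cell-surface CD38 served as the read-out, with either increase or decrease fitted against DMSO controls. Cells were a human umbilical vein endothelium plus PBMC co-culture under SEB/TSST-1 stimulation, measured 24 h after dosing.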
# CD40, CD40 (gene 958) [12] = assay: BSK_SAg_CD40: BioMAP Diversity Plus: SAg Assay for CD40 Biomarker Activity (AID 2283088); details: primary human HUVEC with PBMC; actives raise or lower the signal
# In short: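 Human umbilical vein endothelial cells co-cultured with PBMC; CD40 levels measured by ELISA with fluorescence read-out 24 h after chemical dosing. Gain or loss of signal fitted bidirectionally against DMSO baseline.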
# CD69, CD69 (gene 969) = assay: BSK_SAg_CD69: BioMAP Diversity Plus: SAg Assay for CD69 Biomarker Activity (AID 2283089); details: primary human HUVEC with PBMC; actives raise or lower the signal;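 for AC50: cell surface CD69 protein quantified by ELISA with fluorescence detection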
# In short: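 ELISA, fluorescence read-out: CD69 on human umbilical vein endothelial cell + PBMC co-culture, 24 h post-dosing. Gain or loss of signal fitted bidirectionally against DMSO baseline.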
# [13] = read-out: Monocyte Chemoattractant Protein-1 (MCP1), CCL2 (gene 6347); assay: BSK_SAg_MCP1: BioMAP Diversity Plus: SAg Assay for Monocyte Chemoattractant Protein-1 (MCP1) Biomarker Activity (AID 2283090); details: primary human HUVEC with PBMC; actives raise or lower the signal
# In short: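 MCP-1 levels in the endothelial–PBMC SAg co-culture were quantified by ELISA at 24 h post-dosing; both increases and decreases versus DMSO scored. Cytotoxicity monitored by SRB total protein in parallel cultures.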
# [14] = read-out: E-selectin (Homo sapiens) (UniProt P16581); assay: BSK_SAg_Eselectin: BioMAP Diversity Plus: SAg Assay for Eselectin Biomarker Activity (AID 2283091); details: primary human HUVEC with PBMC; actives raise or lower the signal
# In short: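 HUVEC co-cultured with PBMC, compound dosed then read at 24 h; E-selectin measured by ELISA. Activity fitted bidirectionally against DMSO as negative control and baseline.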
# [15] = read-out: Monokine induced gamma interferon (MIG), CXCL9 (gene 4283); assay: BSK_SAg_MIG: BioMAP Diversity Plus: SAg Assay for Monokine induced gamma interferon (MIG) Biomarker Activity (AID 2283092); details: primary human HUVEC with PBMC; actives raise or lower the signal
# In short: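 ELISA readout of MIG/CXCL9; primary human umbilical vein endothelial cells co-cultured with peripheral blood mononuclear cells; 24 h post-dose; gain/loss fit vs DMSO baseline.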
# [16] = BSK_SAg_PBMCCytotoxicity: PBMC Cytotoxicity Assessment in the BioMAP Diversity Plus: SAg Assay (AID 2283093); details: primary human HUVEC with PBMC;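 note: PBMC viability measured as Alamar Blue reduction fluorescence at 546/580 nm; fitted both ways against DMSO so a hit may be loss or gain of signal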;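 for AC50: PBMC superantigen activated with SEB plus TSST-1 one hour after compound addition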
# In short: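 Compound added to 75,000 PBMC/well for 1 h; SEB and TSST-1 then added at 20 ng/mL final each; 90 h incubation; Alamar Blue 6 h; read 546/580 nm ex/em. Activity fitted bidirectionally relative to DMSO baseline.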
# [17] = read-out: Interleukin-8 (IL8), CXCL8 (gene 3576); assay: BSK_SAg_IL8: BioMAP Diversity Plus: SAg Assay for Interleukin-8 (IL8) Biomarker Activity (AID 2283094); details: primary human HUVEC with PBMC; actives raise or lower the signal
# In short: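 Human umbilical vein endothelial cells co-cultured with peripheral blood mononuclear cells; IL-8 measured by ELISA 24 h after chemical dosing. Bidirectional concentration-response fitting used DMSO as negative control and activity baseline.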
# CD40, CD40 (gene 958) [18] = assay: BSK_LPS_CD40: BioMAP Diversity Plus: LPS Assay for CD40 Biomarker Activity (AID 2283076); details: primary human HUVEC with PBMC; actives raise or lower the signal
# In short: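 Primary human umbilical vein endothelial cells co-cultured with peripheral blood mononuclear cells, LPS-stimulated, were dosed with chemical and read 24 h later. CD40 levels were measured by ELISA and fitted bidirectionally against DMSO as negative control and baseline.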
# Sequence of Tumor necrosis factor (Homo sapiens) (P01375 whole entry, looked up): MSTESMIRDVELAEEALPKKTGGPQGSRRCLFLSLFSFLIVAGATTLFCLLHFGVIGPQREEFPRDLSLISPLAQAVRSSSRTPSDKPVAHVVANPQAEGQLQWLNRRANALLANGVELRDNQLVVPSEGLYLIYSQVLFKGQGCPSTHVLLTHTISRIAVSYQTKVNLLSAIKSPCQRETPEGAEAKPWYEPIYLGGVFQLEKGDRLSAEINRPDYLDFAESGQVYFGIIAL
# Sequence of E-selectin (Homo sapiens) (P16581 whole entry, looked up): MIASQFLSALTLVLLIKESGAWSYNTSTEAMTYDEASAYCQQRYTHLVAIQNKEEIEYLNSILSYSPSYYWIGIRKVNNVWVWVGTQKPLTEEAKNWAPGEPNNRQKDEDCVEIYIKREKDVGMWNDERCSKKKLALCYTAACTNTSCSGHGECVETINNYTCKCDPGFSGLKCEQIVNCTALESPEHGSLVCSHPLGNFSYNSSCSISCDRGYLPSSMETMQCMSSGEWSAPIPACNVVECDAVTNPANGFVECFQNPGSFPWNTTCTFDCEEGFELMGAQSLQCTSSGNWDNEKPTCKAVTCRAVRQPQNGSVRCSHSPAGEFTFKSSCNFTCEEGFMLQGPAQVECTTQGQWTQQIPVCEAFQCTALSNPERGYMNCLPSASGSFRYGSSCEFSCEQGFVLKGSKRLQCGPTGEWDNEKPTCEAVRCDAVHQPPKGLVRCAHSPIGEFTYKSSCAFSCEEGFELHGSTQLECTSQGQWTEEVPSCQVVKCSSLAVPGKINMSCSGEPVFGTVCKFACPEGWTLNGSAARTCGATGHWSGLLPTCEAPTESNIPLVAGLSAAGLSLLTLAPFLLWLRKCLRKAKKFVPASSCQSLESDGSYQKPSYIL
smiles,measurement,setting,value
CCCC(=O)OCC,outcome,[1],inactive
same,outcome,[2],inactive
same,outcome,[3],inactive
same,outcome,[4],inactive
same,outcome,[5],inactive
same,outcome,[6],inactive
same,outcome,[7],inactive
same,outcome,[8],inactive
same,outcome,[9],inactive
same,outcome,[10],inactive
same,outcome,[11],inactive
same,outcome,"CD38, CD38 (gene 952)",inactive
same,outcome,"CD40, CD40 (gene 958) [12]",inactive
same,outcome,"CD69, CD69 (gene 969)",inactive
same,outcome,[13],inactive
same,outcome,[14],inactive
same,outcome,[15],inactive
same,outcome,[16],inactive
same,outcome,[17],inactive
CCCCCCCCO,outcome,[1],inactive
same,outcome,"CD40, CD40 (gene 958) [18]",inactive
same,outcome,[2],inactive
same,outcome,[3],inactive
same,outcome,[4],inactive
same,outcome,[5],inactive
same,outcome,[6],inactive
same,outcome,[7],inactive
same,outcome,[8],inactive
same,outcome,[9],inactive
same,outcome,[10],inactive
same,outcome,[11],inactive
same,outcome,"CD40, CD40 (gene 958) [12]",inactive
same,outcome,"CD69, CD69 (gene 969)",inactive
same,outcome,[13],inactive
same,outcome,[14],inactive
same,outcome,[15],inactive
same,outcome,[16],inactive
same,outcome,[17],inactive
Cc1[nH]cnc1C[C@H]1CCc2c(C)c3ccccc3n2C1=O,outcome,[1],inactive
same,AC50,"CD40, CD40 (gene 958) [18]",27.8 µM (active)
same,outcome,[2],inactive
same,AC50,[3],24.3 µM (active)
same,AC50,[4],26.2 µM (active)
same,outcome,[5],inactive
same,AC50,[6],27 µM (active)
same,outcome,[7],inactive
same,AC50,[8],29.2 µM (active)
same,outcome,[9],inactive
same,AC50,[10],25.7 µM (active)
same,AC50,[11],32.9 µM (active)
same,AC50,"CD40, CD40 (gene 958) [12]",29.8 µM (active)
same,AC50,"CD69, CD69 (gene 969)",27.4 µM (active)
same,AC50,[13],27.8 µM (active)
same,AC50,[14],30.8 µM (active)
same,AC50,[15],31.9 µM (active)
same,AC50,[16],30.7 µM (active)
same,AC50,[17],24.7 µM (active)
CCCN(C1CCN(C(=O)C2CCNCC2)CC1)[C@@H]1CCc2ccc(OC)cc2C1,outcome,[1],inactive
same,outcome,"CD40, CD40 (gene 958) [18]",inactive
same,outcome,[2],inactive
same,outcome,[3],inactive
same,outcome,[4],inactive
same,outcome,[5],inactive
same,outcome,[6],inactive
same,outcome,[7],inactive
same,outcome,[8],inactive
same,outcome,[9],inactive
same,outcome,[10],inactive
same,outcome,[11],inactive
same,outcome,"CD40, CD40 (gene 958) [12]",inactive
same,outcome,"CD69, CD69 (gene 969)",inactive
same,outcome,[13],inactive
same,outcome,[14],inactive
same,outcome,[15],inactive
same,outcome,[16],inactive
same,outcome,[17],inactive
COC(=O)CC(=O)OC,outcome,[1],inactive
same,outcome,"CD40, CD40 (gene 958) [18]",inactive
same,outcome,[2],inactive
same,outcome,[3],inactive
same,outcome,[4],inactive
same,outcome,[5],inactive
same,outcome,[6],inactive
same,outcome,[7],inactive
same,outcome,[8],inactive
same,outcome,[9],inactive
same,outcome,[10],inactive
same,outcome,[11],inactive
same,outcome,"CD40, CD40 (gene 958) [12]",inactive
same,outcome,"CD69, CD69 (gene 969)",inactive
same,outcome,[13],inactive
same,outcome,[14],inactive
same,outcome,[15],inactive
same,outcome,[17],inactive
COCCOCCOCCOC,outcome,[1],inactive
same,outcome,[2],inactive
same,outcome,[3],inactive
same,outcome,[4],inactive
same,outcome,[5],inactive
same,outcome,[6],inactive
same,outcome,[7],inactive
same,outcome,[8],inactive
same,outcome,[9],inactive
same,outcome,[10],inactive
same,outcome,[11],inactive
same,outcome,"CD38, CD38 (gene 952)",inactive
same,outcome,"CD40, CD40 (gene 958) [12]",inactive
same,outcome,"CD69, CD69 (gene 969)",inactive
same,outcome,[13],inactive
same,outcome,[14],inactive
same,outcome,[15],inactive
same,outcome,[16],inactive
same,outcome,[17],inactive
